Activity calls are given as the source filed them.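 The calls were made as follows: active = response below a set limit, under 55% cells CD8-positive and vesicle-bound, and CD8 cells' 90th-percentile brightness under 279; inactive = the rest.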

This test in a line: inhibitors of CD8+ T cell-vesicle binding, pilot screen, LFA-1/ICAM-1 modulator project, MLPCN validation set, flow cytometry (AID 2523).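 As to vesicle binding response: mean PE anti-B7-1 fluorescence of CD8+ cells relative to row control; 100% = QL9-loaded vesicles with DMSO vehicle in the same plate row.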 Particulars: 2C mouse CD8+ T cells, at 7 µM, stronger effect = lower value; double positive events: measured here: CD8+/vesicle+ event percentage. Background: In flow cytometry, cells or beads pass a laser one at a time.
`CCC(C)NCCOc1ccc(C(C)(C)c2ccccc2)cc1` (stereo not given): the double positive events is 61.9% and the vesicle binding response is 181% (inactive).
As for `O=C(NCc1ccc(N2CCCC2=O)cc1)c1ccc(F)cc1`, the vesicle binding response is 211% (inactive) and the double positive events is 62.5%.
For the molecule `CC1(C)O[C@@H]2C[C@H]3[C@@H]4C[C@H](F)C5=CC(=O)CC[C@]5(C)[C@H]4[C@@H](O)C[C@]3(C)[C@]2(C(=O)CO)O1`, the vesicle binding response is 128% (inactive) and the double positive events was found to be 63.8%.
In the case of `N/C(=N\OC(=O)CCCOc1ccc(Cl)cc1Cl)c1ccncc1`, the vesicle binding response is 142% (inactive) and the double positive events came to 56.8%.
`COCCCN1C(=O)/C(=C\c2cccs2)C(C(=O)OC)=C1C`: the vesicle binding response is 4220% (inactive) and the double positive events is 57.8%.
On to `Cc1ccc2nc(C)c3c(c2c1)OC(C(C)(Cl)Br)C3` (stereo not given), for which the double positive events is 73% and the vesicle binding response was 278% (inactive).
Regarding `CC12COC3(C(=O)Nc4ccc(F)cc4)CC1CCC32C` (stereo not given), the vesicle binding response is 157% (inactive) and the double positive events was 65.7%.
For `Cc1ccnc(NS(=O)(=O)c2ccc(N)cc2)n1`, the vesicle binding response was 203% (inactive) and the double positive events was found to be 63.6%.
In the same order, the values of `CC1(C)CC(=O)c2cnc(NC(=O)C3CCCC3)nc2C1` are 442% (inactive) and 61%.
In the case of `COc1ccc(CCN2CNc3c(c(=O)n(C)c(=O)n3C)C2)cc1OC`, the double positive events turned out to be 60.5% and the vesicle binding response was 214% (inactive).
Regarding `O=C(O)CCCc1ccccc1`, the double positive events was 61.7% and the vesicle binding response was 264% (inactive).
As for `CCCNCC(O)COc1ccccc1C(=O)CCc1ccccc1` (stereo not given), the vesicle binding response is 894% (inactive) and the double positive events was determined as 62.4%.
Turning to `COc1ccc(C(=O)O)cc1F`, the double positive events is 65.5% and the vesicle binding response is 151% (inactive).
On to `COc1cc(C)nc(-n2nc(C)cc2OC)n1`, for which the double positive events is 61.8% and the vesicle binding response is 5320% (inactive).
As to `CCCCCCC(=O)N(O)C1CC(=O)N(Cc2ccccc2)C1=O` (stereo not given), the vesicle binding response is 191% (inactive) and the double positive events stood at 59.7%.
Turning to `CC(=O)N1CCN(c2ccc(NC(=O)/C=C/c3ccccc3)cc2)CC1`, the double positive events was 63.1% and the vesicle binding response is 168% (inactive).
On the same counts, the results for `Cc1ccc(Nc2ncccc2C(=O)O)cc1C` are 64.4% and 264% (inactive).
For `CCCCCCCC(=O)OCC(O)CO` (stereo not given), the double positive events amounted to 60.6% and the vesicle binding response was 45.8% (inactive).
Consider `CSCCC(NC(C)=O)C(=O)Oc1ccc2c3c(c(=O)oc2c1)CCCC3` (stereo not given), for which the vesicle binding response was 56% (inactive) and the double positive events was 61.1%.
Take `CC(C)CN1CCN(Cc2ccc(C#CC(C)(C)O)cc2)CC1CCO` (stereo not given): the vesicle binding response is 215% (inactive) and the double positive events came out at 67.3%.
On the same counts, the results for `Cc1nc(C2CC(=O)OC23CCCCC3)cs1` (stereo not given) are 136% (inactive) and 61.4%.
`CO[C@H]1C=CO[C@@]2(C)Oc3c(C)c(O)c4c(O)c(c(C=NN5CCN(C)CC5)c(O)c4c3C2=O)NC(=O)C(C)=CC=C[C@H](C)[C@H](O)[C@@H](C)[C@@H](O)[C@@H](C)[C@H](OC(C)=O)[C@@H]1C`: the vesicle binding response was 575% (inactive) and the double positive events is 64.9%.
In the same order, the values of `COc1cccc(-n2cc(CNCc3c(C(=O)N(C)C)nc4ccc(Cl)cn34)cn2)c1` are 171% (inactive) and 61.4%.
On the same counts, the results for `S=C(c1ccc2c(c1)OCO2)N1CCCCC1` are 176% (inactive) and 62.6%.
As for `CC(C)Oc1ccc2c(=O)c(-c3ccccc3)coc2c1`, the double positive events stood at 66.7% and the vesicle binding response was 209% (inactive).
For the molecule `CCn1cc(CN2N=C(C)CC2c2ccccc2)c(C)n1` (stereo not given), the vesicle binding response is 87.5% (inactive) and the double positive events was 60.6%.
In the same order, the values of `CCCCOc1ccc(C(=O)CCN2CCCCC2)cc1` are 108% (inactive) and 58.1%.
Turning to `NCCCC(N)(C(=O)O)C(F)F` (stereo not given), the vesicle binding response is 174% (inactive) and the double positive events was 62.2%.
For `C[N+](C)(C)CCOP(=O)([O-])OC[C@H](O)CO`, the vesicle binding response is 133% (inactive) and the double positive events stood at 60.1%.
`O=C(O)C1CCN(C(=O)COc2ccc3c4c(c(=O)oc3c2)CCC4)CC1`: the vesicle binding response was 420% (inactive) and the double positive events came to 65.1%.
With `COc1ccc(OC)c(S(=O)(=O)N2CCCc3ccccc32)c1`, the vesicle binding response is 124% (inactive) and the double positive events stood at 58.6%.
In the same order, the values of `COc1ccc2[nH]c(=O)c3c(c2c1)OC(C)(C)C=C3` are 88% (inactive) and 59.1%.
As to `CCN1CCN(C(=S)c2ccc(OC)cc2)CC1`, the vesicle binding response is 183% (inactive) and the double positive events was found to be 62.5%.
Turning to `C=CCOc1ccc(C(=O)CC)cc1OC`, the vesicle binding response is 174% (inactive) and the double positive events amounted to 60%.
On to `CCc1cccc2c3c([nH]c12)C(CC)(CC(=O)O)OCC3` (stereo not given), for which the double positive events came out at 61.9% and the vesicle binding response is 36.2% (inactive).
Regarding `COc1ccc(OC(C)C(=O)Nc2ccccc2F)cc1` (stereo not given), the double positive events was determined as 58.4% and the vesicle binding response was 151% (inactive).
On the same counts, the results for `CCCC(=O)Nc1ccccc1NC(C)=O` are 65.9% and 170% (inactive).
As to `O=C(O)CCCCCCNC(=O)c1cncc(O)c1`, the double positive events was 63.9% and the vesicle binding response was 153% (inactive).
On the same counts, the results for `COc1ccc(Br)cc1C(=O)Nc1ccc(C(=O)O)cc1` are 63.9% and 240% (inactive).
For the molecule `CC[N+]1(CC)CC2=Cc3ccccc3CC2C1` (stereo not given), the vesicle binding response is 178% (inactive) and the double positive events came out at 64.8%.

The values above are taken from PubChem BioAssay.
